Screening results deposited in PubChem BioAssay by National Center for Advancing Translational Sciences (NCATS).
HPGD block – blocks human HPGD enzyme activity; hit rate 4.3% among 150,000; Potency, µM, for the others: top-dose activity change, negative = inhibition, usual class: inhibitors; purified HPGD, NADH fluorescence kinetic, PGE2 substrate; further: potency means the concentration at half of the fitted maximal effect
Target sequence (P15428 whole entry, looked up): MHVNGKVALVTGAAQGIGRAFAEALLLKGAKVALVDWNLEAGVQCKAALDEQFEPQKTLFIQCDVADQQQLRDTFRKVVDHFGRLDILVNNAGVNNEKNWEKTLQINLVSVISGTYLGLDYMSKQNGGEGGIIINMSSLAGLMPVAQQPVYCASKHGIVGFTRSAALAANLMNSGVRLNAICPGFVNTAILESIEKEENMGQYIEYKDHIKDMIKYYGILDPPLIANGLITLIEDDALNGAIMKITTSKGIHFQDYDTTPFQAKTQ
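20 nM HPGD preincubated 15 min at room temperature with compound in 50 mM Tris-HCl pH 8, 0.01% Tween 20. Started with 1 mM NAD+ and 30 uM prostaglandin E2; NADH fluorescence (360/450 nm) read 5 times over 30-s intervals, last minus first.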
PNC assembly inh – perinucleolar compartment assembly inhibition. PC3M PTB-GFP, PNC prevalence imaging, 16 h; hits give low values. AID 2417. hit rate 3.1% among 140,000. activity change (PNC), negative = inhibition, % at 10 µM;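 active means readout at or below -70, meaning at least 70% loss of cells showing the perinucleolar compartment, a nuclear body marking cancer cells; inconclusive means readout between -30 and a set limit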;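 further: plate controls were DMSO wells for no effect and camptothecin positive control wells for full effect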
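Compounds are pinned in duplicate onto adhered PC3M cells stably expressing GFP-tagged PTB and incubated 16 h at 37 C. Cells are then fixed, nuclei stained with Hoechst, and PNC-positive cells counted.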
ALDH1A1 block – ALDH1A1 (human) enzyme inhibition; P00352; Purified ALDH1A1, NADH fluorescence, propionaldehyde substrate; Potency, µM (titrated, usually from 75.3 µM), for the others: at the top dose activity, negative = inhibition, most hits filed as inhibitors; hit rate 7.3% among 220,000;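 further: potency means the concentration at half of the fitted maximal effect; plate controls were no enzyme wells and a reference inhibitor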
* hit, by the source's call; ? = inconclusive; · = no result given; [ ] = another dose, or the depositor's remark. Hits are enriched below; roughly 11% of the tested compounds scored in any of these assays. Unless noted, the call rests on the fitted dose curve; in most records, active means well fitted inhibition curve with a large enough effect (not every such curve was filed as active); inconclusive means small, poorly fitted or top-dose-only effect, or another doubt; inactive means no such curve, though single readings can be large or run the other way. Unless noted, on the % scale 0 is the no-effect control and ±100 the full control effect.

SMILES | HPGD block | PNC assembly inh | ALDH1A1 block
Cc1ccc2oc(=O)c3cc(C(=O)NCc4ccco4)sc3c2c1 | -30% | 39 | ?
Cc1cc(C)n2nc(C(=O)OCC(=O)Nc3ccc4c(c3)OC(F)(F)O4)nc2n1 | -5% | 13 | 15%
CCOC(=O)c1cnn(-c2c(Cc3ccccc3)c(C)nc3c(-c4ccccc4)c(C)nn23)c1N | -8% | -28 | 0.1µM*
O=C(COc1ccc(Cl)cc1)Nc1ccc(C(=O)NCc2cccnc2)cc1 | -12% | 110 | -7%
O=C(CSc1nc2ccccc2c(=O)n1-c1ccc(OC(F)F)cc1)NCc1cccs1 | -28% | 42 | 2%
O=C(NCC(=O)N1CCN(S(=O)(=O)/C=C/c2ccccc2)CC1)c1ccccc1F | · | · | -4%
O=C(O)CCn1cc(/C=C\C(=O)c2ccc(Cl)cc2)c(-c2cccc(Br)c2)n1 | 25µM* | 44 | ?
CCOc1ccc(C(C)(C)C)cc1S(=O)(=O)N1CCOCC1 | -3% | -97* | 3.2µM*
COc1ccc(C(CNC(=O)c2cccc(Br)c2)N2CCCC2)cc1 (configuration not stated) | -10% | 36 | 6%
Cc1cc(NC(=O)c2cc(C(C)C)on2)nn1Cc1ccc(Cl)cc1 | -11% | -18 | -4%
Cn1cnc(S(=O)(=O)Nc2cc(-c3ccc(Cl)cc3)nn2C)c1 | · | · | 6%
O=C(c1cc2ccc([N+](=O)[O-])cc2oc1=O)N1CCOCC1 | · | · | 10%
Cc1ccc(C#CC2C=CC(Oc3ccc4c(c3)OCO4)C(CO)O2)c(C)c1 (configuration not stated) | · | · | 0%[13.5 µM]
COc1cc(C2C3=C(CC(C)(C)CC3=O)OC3=C2C(=O)CC(C)(C)C3)cc([N+](=O)[O-])c1O | · | · | 10%
Cc1ccc(N(CCC#N)C(=O)CCl)cc1C | -4% | ? | 0.35µM*
COC(=O)C1=C(C(=O)OC)[C@@H]2N(C)c3ccccc3[C@@]23C[C@@H](C(=O)OC)N(S(=O)(=O)c2ccc(OC)cc2)C3=N1 | -1% | · | 24%[13.5 µM]
COc1cc(/C=N/NC(=O)CC2(C)OCCCO2)ccc1OCc1ccccc1 | ? | -1 | 11µM*
O=C(Cn1c(C(=O)N2CCN(C3CCCC3)CC2)cc2sccc21)c1ccccc1 | · | -122* | 2%
Cc1cccc(C(=O)N2CCN(c3ccccn3)CC2)c1 | ? | 3 | 10%
O=C(Nc1ccc(-c2nnc3n2CCCCC3)cc1)c1cnccn1 | 10µM* | -18 | 3%
CCCC1C(C#N)=C(N)Oc2n[nH]c(C(C)(C)C)c21 (configuration not stated) | 3% | -114* | ?
O=S(=O)(c1cc(Cl)ccc1Cl)N1CC2CCCN2c2ccc(C(F)(F)F)cc21 (configuration not stated) | -9% | ? | 2%
CCOC(=O)C1C(c2cc(OC)c(O)c(OC)c2)NC(=S)NC1(O)C(F)(F)F (configuration not stated) | -4% | -14 | 10%
COCCn1c(SC(C)C(=O)Nc2ncc(Cl)cc2Cl)nc2ccccc21 (configuration not stated) | -3% | -103* | -1%
CCOCC(=O)Nc1cc(C(=O)OC)cc(C(=O)OC)c1 | -20% | -5 | -1%
SMILES | HPGD block | PNC assembly inh | ALDH1A1 block
COc1ccc(/C=C/C(=O)NCc2cccnc2)cc1 | -19% | -7 | 0%
O=C(NNS(=O)(=O)c1ccccc1Cl)c1nn(-c2ccc(F)cc2)ccc1=O | · | · | 7%
N#CC1=C2N=C(N)c3c(sc4c3CCCCC4)N2C2=C(C(=O)CCC2)C1c1ccccc1 (configuration not stated) | -10% | 17 | 5µM*
COc1cccc(/C(C)=N/NC(=O)Cc2c(C)[nH][nH]c2=O)c1 | · | · | 8%
CCC(C)(NC(=O)c1ccccn1)C(=O)NC1CCCC1 (configuration not stated) | · | · | 9%
Cc1ccccc1C(=O)c1c[nH]c(C(=O)NCCc2ccccn2)c1 | · | · | 22µM*
O=C(NC1CCCC1)C(c1ccsc1)N(CCc1ccccc1)C(=O)Cc1cccs1 (configuration not stated) | -7% | 73 | 17%
O=C(O)COc1ccccc1/C=N/NC(=O)c1cc2ccccc2cc1O | · | · | 4%
CN1CCN(S(=O)(=O)c2cccc(C(=O)Nc3ccccc3N3CCOCC3)c2)CC1 | · | · | 9%
Cc1ccccc1N1CCN(C(=O)c2ccccc2NC(=O)c2ccccc2C(=O)O)CC1 | · | · | -5%
Cc1ccc(C(c2nnnn2CC2CCCO2)N2CCN(C)CC2)cc1 (configuration not stated) | · | · | 0%
O=C(COC(=O)Cc1cn2ccsc2n1)NCc1ccc2c(c1)OCO2 | 14µM* | 15 | ?
CCc1ccc(/C=N/NC(=O)c2cc(-c3ccncc3)nc3ccccc23)s1 | -26% | -110* | 18%
Cc1ccc(Cn2nnnc2CN2CCC(NC(=O)c3ccccc3F)CC2)cc1 | 1% | -17 | -1%
CCCCNC(=O)Nc1ccccc1C(=O)NCc1ccco1 | -8% | -17 | 3%
CCCC(C)NC(=O)c1ccc2[nH]c3c(c2c1)CC(C)CC3 (configuration not stated) | · | 23 | 16µM*
Cc1c(C(=O)OCC(=O)N2CC(C)OC(C)C2)oc2ccc(Br)cc12 (configuration not stated) | ? | ? | 0.18µM*
CCN1CCCC1CN(Cc1cc2ccc(C)c(C)c2[nH]c1=O)C(=O)Nc1ccccc1OC (configuration not stated) | -13% | -3 | 13µM*
CC(C)(C)NC(=O)[C@@H]1C[C@H]2CCCC[C@@H]2CN1C[C@H](O)[C@H](Cc1ccccc1)NC(=O)[C@@H](CC(N)=O)NC(=O)c1ccc2ccccc2n1 | -6% | · | 1%[20.9 µM]
Cc1ccc(C(=O)O)cc1N=Cc1cc(Br)cc(Br)c1O | ? | 20 | ?
Cc1ccc(NC(=O)CSc2nc(-c3ccco3)cc(C(F)(F)F)n2)cc1C | -14% | ? | 1%
O=C(NC1CC1)C1CCN(c2ncnc3c2sc2cccc(F)c23)CC1 | 16µM* | 21 | ?
CCCNS(=O)(=O)c1ccc(OCC(=O)N2CCCC2)cc1 | · | · | 4%
COCC(=O)Nc1cc(=O)n(C)c(=O)n1C | -7% | -84* | 6%
CON(C)S(=O)(=O)c1ccc2c(c1)N(Cc1ccc(C)cc1)C(=O)C1CCCN21 (configuration not stated) | · | · | 10µM*
SMILES | HPGD block | PNC assembly inh | ALDH1A1 block
CC(NCc1ccc(F)cc1)C(=O)Nc1cc(S(=O)(=O)N2CCCCC2)ccc1Cl (configuration not stated) | · | · | -4%
CN(C)CCN1C(=O)c2ccccc2N(C)c2ccccc21 | · | · | -1%
Cc1cc2c(c(SCC#N)n1)C(=O)OC2 | · | · | -2%
COc1cccc(C2=NOC(C(=O)NCc3ccc(F)cc3)C2)c1 (configuration not stated) | 0% | 27 | 12%
O=C(COc1ccc(C(=O)c2ccccc2)cc1)NCc1ccc(F)cc1 | -24% | -81* | ?
COc1ccc(NC(=S)N(CCCN2CCC(C)CC2)Cc2cccs2)cc1 | · | · | 20µM*
O=S(=O)(Nc1ccccn1)c1cccs1 | · | · | 7%
CC1(C)CC(=O)C(C=NCCc2ccc(O)cc2)=C(O)C1 | -13% | 19 | ?
Cn1nc(C(F)(F)F)c(/C=N/OC(=O)c2ccccc2Cl)c1SCc1ccccc1Cl | -4% | -28 | 0%
COc1cc(C(=O)N(c2ccc(C)c(C)c2)C2C=CS(=O)(=O)C2)cc(OC)c1OC (configuration not stated) | · | · | -2%
CC(C)n1nc(C(=O)Nc2nnc(SCc3c(Cl)cccc3Cl)s2)c2ccccc2c1=O | -23% | 10 | ?
O=C(COC(=O)C1CCN(S(=O)(=O)c2ccccc2)CC1)NC(=O)c1ccc(OC(F)F)cc1 | -9% | 4 | 4%
COc1cc(NC(=O)CSc2nnnn2Cc2ccccc2)cc(OC)c1 | · | · | -5%
COc1ccc(S(=O)(=O)Nc2ccccc2OC)cc1NC(=O)CC1CC2CCC1C2 (configuration not stated) | -11% | 19 | ?
COc1cc([N+](=O)[O-])c(OC)cc1SCc1n[nH]c(=S)n1-c1ccc(F)cc1 | · | · | 2.2µM*
